Reference: the supplement of paper PMC12632987
In all, about 1,800 sequences were measured (“median log2 fold change of GCK-ALFA target abundance (FLAG IP / Myc IP barcode read proportion)”: median about 0.14, lowest 2% from about -0.84 on). The sample as a whole holds a higher share of the lowest values than the screen did.

T1: TRAF2, Q12933
T1 chain: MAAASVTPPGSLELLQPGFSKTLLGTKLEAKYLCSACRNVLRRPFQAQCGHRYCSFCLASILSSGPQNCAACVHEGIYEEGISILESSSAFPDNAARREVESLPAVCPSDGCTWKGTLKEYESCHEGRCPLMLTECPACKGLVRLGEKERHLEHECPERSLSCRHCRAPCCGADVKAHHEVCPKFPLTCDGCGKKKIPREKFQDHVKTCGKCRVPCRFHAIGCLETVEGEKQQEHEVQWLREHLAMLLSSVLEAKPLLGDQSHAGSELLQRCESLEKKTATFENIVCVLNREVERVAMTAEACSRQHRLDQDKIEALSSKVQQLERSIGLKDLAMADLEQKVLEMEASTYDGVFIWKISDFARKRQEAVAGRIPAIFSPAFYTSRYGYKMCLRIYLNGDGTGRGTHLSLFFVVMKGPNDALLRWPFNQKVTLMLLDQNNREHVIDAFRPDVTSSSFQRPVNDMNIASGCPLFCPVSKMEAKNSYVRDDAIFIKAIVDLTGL

B1: traf2_out_11_169_847 (protein)
chain: EQEEKNRQIIDKALELEDKAKEELKKHALALAREAGLDVAEVEAIFEKHKGKSLSAIAAALIRWFREQGKEEAAAAVEAKYEELKEEINKKMTEFLKELE
B2: traf2_out_11_169_812 (protein)
chain: EEKEKNRKINDFALELNDEAKKELLKHAKALAKKAGLDVAEVEAIFEKHKNSSLSAVAAALIAYFKSKGKEEEAAAVLAKYEELKEEINKKVTEKIKELE
B3: traf2_out_17_178_1659 (protein)
chain: NKEEARAEISAATDELIDLTEATADRLLAILEADGTASPEELAALREARRLGSATTTRALMEAAVPRSPRSAEVAALLDDFTKRSGELAKKIAEAYKKYE
B4: traf2_out_8_174_2574 (protein)
chain: SERERLRIVSEVLTEFADILDEAEERLEALKDLPLEELRKESQKILDEALKRIDEIEERRVKEVDEETAELIRRAARSAKQQLRNMVEGTIKRKELREKA
B5: traf2_out_11_169_824 (protein)
chain: AEAERNRKINDKALELNDKAKEKLKEFALELAKKAGLDVEEVKAIFEKHKGASLSAIAAALIEYFRSKGKEEEAEAVLKKYEELKDEINKEMAKFLKELE
B6: traf2_out_12_165_941 (protein)
chain: SMRERTEEIVRRAEEEIRRIADAAIAEIRANPDLTPEEVAALRERAVDEMVEVRQRALNELYKAGASIDELAEASERLRRVFDEARARLDAAAAEHLAAR
B7: traf2_out_11_169_848 (protein)
chain: EEEEKNRKIIDKALELNDKAKEELRAHALALAKKAGLDTAAVEAIFEANKGKSLSAVAAALIAWFKAQGKDAEAAAVEAKYEELKEKINKEMTKFLKELE
B8: traf2_out_6_169_2491 (protein)
chain: SMAEELKKEAERHLKTAKELYEIAKTIYNQAINNKNYENIDDYIEALETIKNAYKHHYDKAIEYYKKLGNEEEAEKLEKEKEKKLKEIDEMIKKLKELKK

Molecular target: T1, TRAF2, Q12933
Test: median log2 fold change of GCK-ALFA target abundance (FLAG IP / Myc IP barcode read proportion) (log2 ratio); each designed protein is fused to an ALFA-tag nanobody in HEK293 cells to bring the named protein to FLAG-tagged glucokinase (GCK); Myc marks an untargeted standard; higher = target protein stabilised (more abundant)
Conditions: target protein: 3xFLAG-MCP-GCK-ALFA reporter; HEK293 landing pad (RPLP)
In short: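 Sequencing of reverse-transcribed, amplified circular RNA barcodes from anti-FLAG and anti-Myc immunoprecipitates provided the readout for an ALFA-nanobody-fused binder library recombined into HEK293 landing-pad cells. Those cells were induced with 2 μg mL^−1 doxycycline, transfected with a plasmid expressing a FLAG-tagged target and a Myc-tagged standard, and lysed after 48 h. Target abundance is the per-binder median log2 ratio of FLAG to Myc barcode read proportions. Only barcodes at a proportion of ≥10^−7 in both replicates and binders with ≥3 barcodes per replicate were kept, with a 10^−6 pseudocount added before the two replicates were pooled.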

Binder	median log2 fold change
B1	-0.218
B2	0.302
B3	0.0548
B4	-0.187
B5	0.0712
B6	-0.0195
B7	-0.138
B8	-0.373
